Source: PubChem BioAssay
HCMV antiviral: blocks human cytomegalovirus replication. AID 1259415. activity change, negative = inhibition, % at 57.5 µM. HFF cells, HCMV-luciferase reporter, 72 h; stronger effect = lower value. 410,000 tested, 4.5% active; in the data active means activity change below about -60%; inconclusive means no clear call, values can overlap the other calls; inactive means above about -39%; further: on the % scale 0 is the no-effect control and ±100 the full control effect
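Screen run at 2 compound doses on HFFs infected with reporter HCMV, MOI 1 PFU/cell. Luciferase activity from cell lysates at 72 h post infection gave inhibition relative to buffer-only and Salinomycin wells.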
HCV inhibitor: blocks hepatitis C virus | Potency, µM (doses to about 41.8 µM), inactives show at the top dose activity change, negative = inhibition, actives largely listed as inhibitors | Huh7.5.1 HCVcc-Cre infection, luciferase reporter, 44 h | AID 651820 | 340,000 tested, 3.4% active; further: potency means the concentration at half of the fitted maximal effect; on the % scale 0 is the no-effect control and ±100 the full control effect
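Compounds are dispensed onto cells plated 4 h earlier at 1,000 per well, with HCVcc-Cre virus (about 0.5 moi) added next. Following 44 h of culture, luminescent signal is measured for 15 sec after 15 min with substrate at room temperature.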
Sm TGR inh: inhibitors of Schistosoma mansoni thioredoxin glutathione reductase. Q962Y6. AID 485364. purified TGR, DTNB reduction, TNB absorbance 405 nm. 360,000 tested, 3% active. Potency, µM (top dose mostly 114 µM), inactives show at the top dose activity change, negative = inhibition, hits mostly inhibitors; further: potency means the concentration at half of the fitted maximal effect; on the % scale 0 is the no-effect control and ±100 the full control effect; nearly all actives have a fitted effect of over 60% in size
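First, TGR (20 nM dispensed) and NADPH were mixed with compound. Second, a 15 min room-temperature incubation followed. Third, further NADPH and then DTNB were added to start the reaction. Finally, TNB absorbance was monitored kinetically.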
Pf growth 96h: P. falciparum growth inhibition at 96 hours | P. falciparum luciferase reporter growth, 96 h | Potency, µM (top dose mostly 28.7 µM), for inactives: top-dose activity change, negative = inhibition, most hits filed as inhibitors | 320,000 tested, 6.9% active | AID 504834; further: potency means the concentration at half of the fitted maximal effect; on the % scale 0 is the no-effect control and ±100 the full control effect
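96 h incubation, 37 C, 5% CO2, of luciferase-reporter P. falciparum-infected RBCs (2% hematocrit, 0.05% parasitemia final) with test compounds; endpoint luminescence.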
SARS PLpro yeast: SARS-CoV PLP inhibition in yeast. S. cerevisiae expressing SARS-CoV PLpro, growth rescue. AID 485353. Potency, µM (series often up to 32.9 µM), for inactives: top-dose activity, positive = growth rescue, most hits filed as activators. 330,000 tested, 0.19% active; calls by dose curve; further: potency means the concentration at half of the fitted maximal effect; 0% is about no effect; nearly all actives have a fitted effect of over 55% in size
Pf growth 48h: inhibits P. falciparum growth in the first generation, 48 h | P. falciparum luciferase growth in erythrocytes, 48 h | Potency, µM (top dose mostly 28.7 µM), for the others: at the top dose activity change, negative = inhibition, actives largely listed as inhibitors | 310,000 tested, 5.9% active | AID 504832; further: potency means the concentration at half of the fitted maximal effect; on the % scale 0 is the no-effect control and ±100 the full control effect
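In quantitative HTS format, infected erythrocytes bearing luciferase-reporter parasites were treated for a single generation at 37 C. Luminescence after adding detection reagent served as the growth measure.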
* hit, by the source's call; ? = inconclusive; . = no result given; [ ] = remark or other dose. The list is not random: actives were taken first. Their share in the collection is about 15%. Unless noted, the call rests on the fitted dose curve; in most records, active means well fitted curve in the direction sought with a large enough effect; inconclusive means small, poorly fitted or top-dose-only effect, or another doubt; inactive means no such curve, though single readings can be large; an effect the other way counts as inactive or inconclusive.

SMILES	HCMV antiviral	HCV inhibitor	Sm TGR inh	Pf growth 96h	SARS PLpro yeast	Pf growth 48h
CCNc1nc(NCC)n2c(SCC(=O)Nc3ccccc3Cl)nnc2n1	-29.5	?	8.0%	?	11.9%	?
O=C1N(c2ccccc2)C(c2cccnc2)N2CCCN12 (configuration not stated)	41.1	-16.8%	-6.6%	100.2%	4.6%	17.6%
O=C(CSc1nnnn1C1CCCCC1)NCc1ccco1	16.2	33.7%	28.2µM*	?	1.4%	13.3%
Cc1nnc(SCC(=O)NCc2cccc(F)c2)c2nn(-c3ccccc3)c(C)c12	-61.4*	.	-2.6%	.	.	.
COc1cccc(CC2(CO)CCCN(S(=O)(=O)N(C)C)C2)c1 (configuration not stated)	4.7	-8.5%	-2.2%	6.57µM*	0.5%	-6.9%
Nn1c(SCc2cccc(Br)c2)nnc1-c1cccnc1	-14.3	5.8%	11.0%	7.0%	0.5%	1.3%
CCOc1ccc(C(C)(C)C)cc1S(=O)(=O)Nc1ccncc1	-11.0	12.1%	-0.1%	59.4%	7.9%	6.2%
Cc1ccc(C(=O)Nc2nc(C)c(C(=O)Nc3ccc4c(c3)CCC4)s2)cc1	?	?	-3.5%	-1.7%	3.4%	138.9%
O=C1/C(=C\c2ccc(O)c(O)c2)SC(=S)N1Cc1ccccc1	?	?	-27.2%	32.5%	-10.9%	13.1µM*
CC1CCN(c2nnc(N3CCC(C)CC3)c3ccccc23)CC1	7.1	11.3%	13.5%	50.1%	-0.2%	29.9%
COC(=O)C(Cc1ccc(O)cc1)NS(=O)(=O)Cc1ccccc1 (configuration not stated)	12.0	.	.	.	.	.
COc1ccc(CCN2C(=O)C3C4C=CC(C3C2=O)C2C(=O)N(CCc3ccc(OC)c(OC)c3)C(=O)C42)cc1OC (configuration not stated)	-94.2*	4.47µM*	-3.3%	?	26.9%	.
Cc1cnc(N)c2c(=O)oc3ccccc3c12	67.1	6.31µM*	4.0%	4.2%	2.2%	.
O=C(CSc1nnnn1C1CCCC1)NCc1ccc2c(c1)OCO2	7.5	10.7%	-16.4%	10.4µM*	3.8%	3.6%
O=C(Nc1ccccc1-c1ccccc1)C1CCCN(c2ncccn2)C1 (configuration not stated)	-26.2	.	-26.1%	?	3.0%	9.8%
Cc1ccc(NS(=O)(=O)c2ccc(C(=O)NC3CCN(Cc4ccccc4)CC3)cc2)cc1	-92.1*	?	.	.	-2.1%	.
S=c1sc2ccccc2n1CCc1ccncc1	?	5.5%	-14.2%	?	0.8%	?
CC(=O)c1cccc(CN2CCC(CO)(CCOc3ccccc3)CC2)c1	-5.0	6.8%	4.4%	?	-2.9%	-20.8%
Cc1nc(N2CCN(c3ccccc3)CC2)nc2c1C(=O)CC(C)C2 (configuration not stated)	-39.2	11.2µM*	-24.8%	-5.7%	-7.0%	13.6%
COc1ccc(-c2ccc(-c3cc(=O)oc4cc(OC)c(OC)c(OC)c34)cc2)cc1	-21.0	42.7%	.	.	10.5%	.
O=C(NCC(c1ccco1)N1CCN(c2ccccc2)CC1)OCc1ccccc1 (configuration not stated)	8.7	-5.7%	-3.5%	4.15µM*	-1.5%	?
O=C(NC1CCCc2c1cnn2-c1cc(F)cc(F)c1)c1ccncc1 (configuration not stated)	-22.3	?	0.3%	?	-2.8%	34.5%
Cc1cc(N2CCCC2)nc(N2C3CCC2CC(O)(c2ccc(F)cc2)C3)n1 (configuration not stated)	.	.	26.7%	145.4%	0.9%	?
O=C(CNC(c1ccccc1)c1ccccc1)Nc1cc([N+](=O)[O-])ccc1Cl	-20.3	-19.4%	0.8%	13.1µM*	-0.5%	?
C(=N\N(c1ccccc1)c1ccccc1)/c1ccc(N2CCOCC2)s1	-21.4	-15.1%	?	8.28µM*	-9.4%	?
SMILES	HCMV antiviral	HCV inhibitor	Sm TGR inh	Pf growth 96h	SARS PLpro yeast	Pf growth 48h
CCOc1cc(/C=C2/SC(=Nc3ccccc3)N(Cc3cccnc3)C2=O)ccc1OCC#N	-60.2*	?	4.8%	2.08µM*	3.2%	?
CCN1C(=O)S/C(=C/c2c(OCc3ccc(C(=O)O)cc3)ccc3ccccc23)C1=O	-25.3	21.9%	-0.1%	6.57µM*	-73.7%	?
O=C1OC(c2ccccc2)=N/C1=C\C=C\c1ccccc1[N+](=O)[O-]	-6.5	-7.3%	-8.1%	0.465µM*	23.1%	19.1%
CC1Cn2cc(C(=O)Nc3cccc(C(F)(F)F)c3)c(=O)c3c(Cl)ccc(c32)O1 (configuration not stated)	10.1	.	2.8%	.	.	.
COCCNC(=S)NC(=O)c1ccc(C(C)(C)C)cc1	-34.9	-5.3%	39.8µM*	?	-0.5%	35.5%[5.75 µM]
Cc1ccc(CCNC(=O)CS(=O)Cc2nc(-c3ccccc3C)oc2C)cc1 (configuration not stated)	-9.5	.	-23.0%	.	.	.
O=C(CN1C(=O)NC2(CCCCCC2)C1=O)N1CCN(S(=O)(=O)c2ccc(Cl)cc2)CC1	-4.1	8.0%	-13.8%	1.3%	-1.5%	?
CN(CC(=O)Nc1ccccc1Cl)CC(=O)N(C)c1c(N)n(Cc2ccccc2)c(=O)[nH]c1=O	-17.8	15.8%	.	.	10.9%	.
COc1ccccc1CNC(=O)CS(=O)Cc1nc(-c2ccccc2C)oc1C (configuration not stated)	13.9	1.0%	?	5.22µM*	-1.0%	.
CC(=O)Nc1ccc(S(=O)(=O)Nc2cccc(-c3nc4ccccc4o3)c2)cc1	-21.5	12.6µM*	-1.0%	14.1%	13.2%	.
COc1ccccc1CNC(=O)Cn1cccc1	-5.1	-0.4%	-34.2%	22.5%	.	-6.6%
CC(=O)c1ccc(N2CCN(C(=O)Nc3ccc(Cl)cc3)CC2)cc1	?	?	-8.2%	6.5%	-2.4%	?
COc1ccc(-n2nnnc2/C=C/Nc2cc(C(F)(F)F)ccc2OC)cc1	33.0	?	7.2%	?	-0.7%	?
O=C(CC1SC(=O)N(c2ccccc2)C1=O)Nc1ccc(Br)cc1 (configuration not stated)	-3.9	-7.4%	3.16µM*	38.0%	-4.6%	-14.5%
COC(=O)CC(=O)CSc1nc2cc(C(=O)NCC(C)C)ccc2c(=O)n1CCc1ccccc1	-93.6*	.	16.6%	.	.	.
CCOc1ccc(C(=O)N[C@H](C(=O)Nc2cccc(S(=O)(=O)N3CCOCC3)c2)C(C)C)cc1	-8.9	?	1.3%	?	2.3%	?
